The full data set covers some 7,900 targets. This sample favours those with a hit. About 0.6% of all pairs of compound and target were hits. Values without a mark were called inactive.
Tests used:
Assay in all cases: log2 fold change, soluble protein after heating vs DMSO (PISA); higher = thermal stabilisation; K562 cells, 10 uM, 30 min; active = over 0.2 and 3.5 SD of the protein, either way, in both replicates (recomputed)
[1] = compound: CC1=C(C=C(C=C1)NC(=O)C2=CC(=CC=C2)C(C)(C)C#N)NC3=CC4=C(C=C3)N=CN(C4=O)C
In short: (§1)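 K562 cells at 2×10^6 cells/mL were treated for 30 min with 10 μM compound, and aliquots were heated for 3 min over 48°C-58°C before pooling. Extraction used PBS with 0.5% NP-40 at 4°C, and soluble protein was the supernatant after 21,000xg for 90 min, measured by TMTpro 16plex LC-MS/MS with channel sums equalised. Thermal stability values, relative to control samples and from duplicates, are log2 fold changes.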

[2] = compound: CC1=C(C=C(C=C1)NC(=O)C2=CC(=CC=C2)N(C)C)NC(=O)C3=CC=C(C=C3)O
In short: as §1

[3] = compound: CC1=CC=C(C=C1)SC2=C3C=C(SC3=CN=C2)C(=O)N
In short: as §1

[4] = compound: CC1=NC(=CC=C1)C2=C(N=C(N2)C(C)(C)C)C3=CC4=NC=CN=C4C=C3
In short: as §1

Nexturastat A = compound: CCCCN(Cc1ccc(C(=O)NO)cc1)C(=O)Nc1ccccc1 [Nexturastat A]
In short: as §1

vemurafenib = compound: CCCS(=O)(=O)Nc1ccc(F)c(C(=O)c2c[nH]c3ncc(-c4ccc(Cl)cc4)cc23)c1F [vemurafenib]
In short: as §1

[5] = compound: CCCS(=O)(=O)Nc1ccc(F)c(C(=O)c2c[nH]c3ncc(Cl)cc23)c1F
In short: as §1

[6] = compound: CCCc1cc(C)[nH]c(=O)c1CNC(=O)c1cc(-c2ccnc(N3CCN(C)CC3)c2)cc2c1cnn2C(C)C
In short: as §1

givinostat = compound: CCN(CC)Cc1ccc2cc(COC(=O)Nc3ccc(C(=O)NO)cc3)ccc2c1 [givinostat]
In short: as §1

barasertib = compound: CCN(CCCOc1ccc2c(Nc3cc(CC(=O)Nc4cccc(F)c4)[nH]n3)ncnc2c1)CCOP(=O)(O)O [barasertib]
In short: as §1

[7] = compound: CC[C@@H]1C(=O)N(C)c2cnc(Nc3ccc(C(=O)NC4CCN(C)CC4)cc3OC)nc2N1C1CCCC1
In short: as §1

volasertib = compound: CC[C@@H]1C(=O)N(C)c2cnc(Nc3ccc(C(=O)N[C@H]4CC[C@H](N5CCN(CC6CC6)CC5)CC4)cc3OC)nc2N1C(C)C [volasertib]
In short: as §1

[8] = compound: CC[C@H](C)N1C=C(C2=C(C=C(C=C21)C3=CN=C(C=C3)N4CCNCC4)C(=O)NCC5=C(C=C(NC5=O)C)C)C
In short: as §1

epoxomicin = compound: CC[C@H](C)[C@@H](C(=O)N[C@@H]([C@@H](C)O)C(=O)N[C@@H](CC(C)C)C(=O)[C@]1(CO1)C)NC(=O)[C@H]([C@@H](C)CC)N(C)C(=O)C [epoxomicin]
In short: as §1

[9] = compound: CCn1c(C(=O)N(C2CC2)C2CC2)cc2c3c(ncn3C)c(Nc3cc(C)n(C)n3)nc21
In short: as §1

[10] = compound: CCn1cc(-c2ccnc3[nH]c(-c4cccc(CN(C)C)c4)cc23)c(-c2ccc(NC(=O)N(C)C)cc2)n1
In short: as §1

[11] = compound: CN(C)CC(=O)Nc1ccc2[nH]c(=O)c3ccccc3c2c1
In short: as §1

rosiglitazone = compound: CN(CCOC1=CC=C(C=C1)C[C@H]2C(=O)NC(=O)S2)C3=CC=CC=N3 (racemic) [rosiglitazone]
In short: as §1

[12] = compound: CN1C2=C(C3=C1C(=O)N(N=C3)CC4=CC(=CC=C4)N)SC(=C2)S(=O)C
In short: as §1

[13] = compound: CN1CCC(CNc2ccc3ncc(-c4cccc(OC(F)(F)F)c4)n3n2)CC1
In short: as §1

UniProt P49643, sequence (P49643 whole entry, looked up): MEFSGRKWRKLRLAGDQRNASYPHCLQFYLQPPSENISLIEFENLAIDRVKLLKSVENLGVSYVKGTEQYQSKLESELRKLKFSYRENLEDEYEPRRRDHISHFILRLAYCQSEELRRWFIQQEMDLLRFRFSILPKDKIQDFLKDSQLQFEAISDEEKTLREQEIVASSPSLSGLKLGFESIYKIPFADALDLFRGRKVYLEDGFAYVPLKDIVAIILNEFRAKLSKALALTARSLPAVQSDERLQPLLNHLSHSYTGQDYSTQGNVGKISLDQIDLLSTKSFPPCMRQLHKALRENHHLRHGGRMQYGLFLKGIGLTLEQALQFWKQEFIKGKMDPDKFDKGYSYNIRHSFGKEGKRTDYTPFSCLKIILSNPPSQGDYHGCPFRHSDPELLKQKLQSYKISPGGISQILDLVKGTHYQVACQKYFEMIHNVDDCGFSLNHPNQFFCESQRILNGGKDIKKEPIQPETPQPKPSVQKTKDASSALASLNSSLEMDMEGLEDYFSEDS
UniProt Q9Y3C6, sequence (Q9Y3C6 whole entry, looked up): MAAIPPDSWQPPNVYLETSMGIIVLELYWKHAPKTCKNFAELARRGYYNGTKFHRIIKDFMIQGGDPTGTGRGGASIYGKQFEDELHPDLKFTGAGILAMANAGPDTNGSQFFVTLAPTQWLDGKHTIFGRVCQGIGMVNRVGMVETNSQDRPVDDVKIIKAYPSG
UniProt Q99460, sequence (Q99460 whole entry, looked up): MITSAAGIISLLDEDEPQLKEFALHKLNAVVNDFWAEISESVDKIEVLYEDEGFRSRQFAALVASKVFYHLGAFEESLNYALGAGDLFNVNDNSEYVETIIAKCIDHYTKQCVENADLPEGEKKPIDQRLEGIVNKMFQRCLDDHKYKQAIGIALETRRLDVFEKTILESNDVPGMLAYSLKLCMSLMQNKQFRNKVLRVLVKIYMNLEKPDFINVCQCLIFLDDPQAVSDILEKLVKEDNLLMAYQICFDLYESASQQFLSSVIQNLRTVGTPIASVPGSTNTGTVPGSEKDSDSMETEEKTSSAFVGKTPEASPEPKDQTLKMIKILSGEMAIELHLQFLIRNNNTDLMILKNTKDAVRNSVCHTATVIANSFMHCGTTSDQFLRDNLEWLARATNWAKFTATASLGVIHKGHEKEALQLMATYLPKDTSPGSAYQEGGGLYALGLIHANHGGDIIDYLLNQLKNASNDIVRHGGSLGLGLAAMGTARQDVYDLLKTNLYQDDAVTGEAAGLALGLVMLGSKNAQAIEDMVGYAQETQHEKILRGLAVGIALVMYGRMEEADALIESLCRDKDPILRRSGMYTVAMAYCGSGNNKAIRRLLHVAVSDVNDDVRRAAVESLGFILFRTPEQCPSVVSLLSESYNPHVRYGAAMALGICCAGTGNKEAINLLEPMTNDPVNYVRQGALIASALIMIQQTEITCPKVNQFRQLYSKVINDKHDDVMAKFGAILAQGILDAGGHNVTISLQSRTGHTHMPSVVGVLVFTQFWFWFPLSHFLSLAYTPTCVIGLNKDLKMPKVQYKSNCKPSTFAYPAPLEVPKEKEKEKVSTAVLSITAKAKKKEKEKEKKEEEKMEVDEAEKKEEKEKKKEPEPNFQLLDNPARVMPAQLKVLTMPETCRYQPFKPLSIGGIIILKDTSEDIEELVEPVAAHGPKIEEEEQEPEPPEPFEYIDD
UniProt Q5JVF3, sequence (Q5JVF3 whole entry, looked up): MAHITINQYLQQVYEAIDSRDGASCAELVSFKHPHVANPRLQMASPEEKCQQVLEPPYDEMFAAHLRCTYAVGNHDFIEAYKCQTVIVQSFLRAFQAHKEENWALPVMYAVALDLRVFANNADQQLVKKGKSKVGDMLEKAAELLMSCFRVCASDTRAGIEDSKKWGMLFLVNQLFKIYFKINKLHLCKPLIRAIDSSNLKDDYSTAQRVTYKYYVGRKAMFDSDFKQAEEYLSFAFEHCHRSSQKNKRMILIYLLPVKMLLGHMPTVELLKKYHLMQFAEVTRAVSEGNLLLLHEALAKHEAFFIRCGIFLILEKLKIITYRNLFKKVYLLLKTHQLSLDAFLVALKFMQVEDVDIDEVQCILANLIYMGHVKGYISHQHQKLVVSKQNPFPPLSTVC
UniProt Q13131, sequence (Q13131 whole entry, looked up): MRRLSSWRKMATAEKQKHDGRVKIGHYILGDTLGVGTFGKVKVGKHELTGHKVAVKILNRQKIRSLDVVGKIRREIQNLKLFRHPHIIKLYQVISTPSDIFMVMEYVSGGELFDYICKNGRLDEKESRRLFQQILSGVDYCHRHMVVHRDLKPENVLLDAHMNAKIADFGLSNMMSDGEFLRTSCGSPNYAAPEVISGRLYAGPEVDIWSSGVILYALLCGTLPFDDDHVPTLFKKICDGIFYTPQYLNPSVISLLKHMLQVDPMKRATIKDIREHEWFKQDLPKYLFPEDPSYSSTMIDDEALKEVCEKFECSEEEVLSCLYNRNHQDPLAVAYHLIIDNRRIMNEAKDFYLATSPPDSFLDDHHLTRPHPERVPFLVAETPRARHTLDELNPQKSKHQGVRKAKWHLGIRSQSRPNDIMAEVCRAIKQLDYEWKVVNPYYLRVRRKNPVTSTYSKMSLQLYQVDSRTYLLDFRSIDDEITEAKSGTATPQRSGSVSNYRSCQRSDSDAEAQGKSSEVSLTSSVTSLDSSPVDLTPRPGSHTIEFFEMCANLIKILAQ
UniProt Q8NEB9, sequence (Q8NEB9 whole entry, looked up): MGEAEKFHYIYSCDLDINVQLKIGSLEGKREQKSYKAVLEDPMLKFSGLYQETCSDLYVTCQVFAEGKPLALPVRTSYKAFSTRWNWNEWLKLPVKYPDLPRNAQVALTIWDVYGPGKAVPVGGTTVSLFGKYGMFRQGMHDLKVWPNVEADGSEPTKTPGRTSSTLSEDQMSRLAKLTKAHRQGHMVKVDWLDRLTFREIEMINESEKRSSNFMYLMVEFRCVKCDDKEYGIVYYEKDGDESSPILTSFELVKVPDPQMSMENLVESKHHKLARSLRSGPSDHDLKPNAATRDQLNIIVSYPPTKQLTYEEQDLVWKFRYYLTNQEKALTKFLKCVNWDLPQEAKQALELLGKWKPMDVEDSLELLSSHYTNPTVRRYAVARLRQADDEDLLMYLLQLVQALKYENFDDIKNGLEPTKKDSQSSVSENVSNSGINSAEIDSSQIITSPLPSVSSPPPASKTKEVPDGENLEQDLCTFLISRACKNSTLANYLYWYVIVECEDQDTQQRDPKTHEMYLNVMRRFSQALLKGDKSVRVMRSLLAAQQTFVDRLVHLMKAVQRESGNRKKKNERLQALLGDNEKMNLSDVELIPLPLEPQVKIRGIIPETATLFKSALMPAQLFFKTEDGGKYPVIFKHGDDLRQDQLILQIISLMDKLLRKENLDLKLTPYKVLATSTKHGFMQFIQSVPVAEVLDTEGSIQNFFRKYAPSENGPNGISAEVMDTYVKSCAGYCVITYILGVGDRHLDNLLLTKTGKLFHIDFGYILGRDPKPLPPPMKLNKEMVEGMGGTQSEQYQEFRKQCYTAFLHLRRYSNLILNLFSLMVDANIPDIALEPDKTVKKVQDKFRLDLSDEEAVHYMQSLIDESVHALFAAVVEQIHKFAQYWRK
UniProt P62136, sequence (P62136 whole entry, looked up): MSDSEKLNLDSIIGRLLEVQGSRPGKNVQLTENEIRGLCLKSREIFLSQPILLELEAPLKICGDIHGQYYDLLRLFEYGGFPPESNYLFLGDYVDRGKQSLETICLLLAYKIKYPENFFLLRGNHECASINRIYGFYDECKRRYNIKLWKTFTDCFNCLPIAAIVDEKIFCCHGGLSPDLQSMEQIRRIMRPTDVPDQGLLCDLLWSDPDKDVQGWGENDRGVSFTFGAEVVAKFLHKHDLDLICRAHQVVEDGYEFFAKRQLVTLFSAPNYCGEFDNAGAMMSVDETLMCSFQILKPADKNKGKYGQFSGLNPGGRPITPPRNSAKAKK
UniProt Q05209, sequence (Q05209 whole entry, looked up): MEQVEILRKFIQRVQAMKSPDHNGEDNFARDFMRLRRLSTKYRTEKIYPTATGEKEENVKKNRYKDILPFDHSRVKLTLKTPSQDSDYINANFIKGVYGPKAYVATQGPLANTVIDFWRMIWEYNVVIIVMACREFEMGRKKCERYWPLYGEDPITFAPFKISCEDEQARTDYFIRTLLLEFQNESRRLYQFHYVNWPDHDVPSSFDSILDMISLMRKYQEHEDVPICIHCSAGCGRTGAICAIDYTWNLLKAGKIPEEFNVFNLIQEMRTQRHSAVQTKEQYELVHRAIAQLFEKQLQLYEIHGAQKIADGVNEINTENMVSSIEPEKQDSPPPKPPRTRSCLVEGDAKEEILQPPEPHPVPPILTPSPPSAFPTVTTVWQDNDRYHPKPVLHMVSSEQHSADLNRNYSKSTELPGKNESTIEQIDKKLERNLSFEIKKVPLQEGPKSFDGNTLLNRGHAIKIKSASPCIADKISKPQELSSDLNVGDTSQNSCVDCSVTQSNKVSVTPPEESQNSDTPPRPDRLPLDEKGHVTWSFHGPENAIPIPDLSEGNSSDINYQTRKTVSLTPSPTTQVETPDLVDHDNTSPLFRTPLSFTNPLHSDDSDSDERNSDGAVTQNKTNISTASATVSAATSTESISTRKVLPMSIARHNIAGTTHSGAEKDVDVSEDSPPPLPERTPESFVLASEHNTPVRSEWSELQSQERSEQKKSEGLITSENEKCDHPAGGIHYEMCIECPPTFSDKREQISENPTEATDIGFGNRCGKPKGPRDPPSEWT
UniProt Q00577, sequence (Q00577 whole entry, looked up): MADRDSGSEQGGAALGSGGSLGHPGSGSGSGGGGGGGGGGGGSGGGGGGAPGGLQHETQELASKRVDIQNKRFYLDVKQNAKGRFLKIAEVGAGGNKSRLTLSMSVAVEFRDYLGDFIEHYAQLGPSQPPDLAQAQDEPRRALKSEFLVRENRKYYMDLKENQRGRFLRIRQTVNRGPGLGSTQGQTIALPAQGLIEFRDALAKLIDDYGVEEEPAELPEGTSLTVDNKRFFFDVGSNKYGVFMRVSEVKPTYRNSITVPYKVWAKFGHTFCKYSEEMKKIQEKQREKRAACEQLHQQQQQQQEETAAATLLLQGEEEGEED

Row | Target | log2 fold change [1] | log2 fold change [2] | log2 fold change [3] | log2 fold change [4] | log2 fold change (Nexturastat A) | log2 fold change (vemurafenib) | log2 fold change [5] | log2 fold change [6] | log2 fold change (givinostat) | log2 fold change (barasertib) | log2 fold change [7] | log2 fold change (volasertib) | log2 fold change [8] | log2 fold change (epoxomicin) | log2 fold change [9] | log2 fold change [10] | log2 fold change [11] | log2 fold change (rosiglitazone) | log2 fold change [12] | log2 fold change [13]
1 | POLR2K (UniProt P53803) | -0.036 | 0.065 | 0.056 | 0.024 | -0.162 | -0.001 | -0.024 | 0.075 | -0.137 | 0.023 | -0.259 | -0.002 | -0.05 | -0.032 | 0.144 | -0.049 | 0.05 | -0.059 | -0.02 | 0.05
2 | PTRHD1 (UniProt Q6GMV3) | -0.051 | -0.098 | 0.017 | 0.022 | 0.074 | 0.059 | -0.024 | -0.024 | -0.008 | 0.034 | 0.106 | 0.037 | -0.028 | 0.415 (active) | 0.064 | 0.086 | -0.056 | 0.048 | 0.019 | 0.078
3 | PURA (UniProt Q00577) | 0.032 | 0.032 | -0.101 | -0.121 | 0.112 | -0.111 | -0.143 | 0.144 | -0.008 | -0.091 | 0.355 | 0.418 | -0.087 | -0.197 | 0.036 | 0.26 | -0.095 | -0.18 | 0.327 | 0.441
4 | PCID2 (UniProt Q5JVF3) | 0.024 | -0.026 | -0.066 | 0.033 | 0.153 | 0.069 | 0.202 | 0.071 | 0.114 | -0.016 | -0.032 | 0.016 | 0.072 | 0.027 | -0.149 | 0.035 | -0.021 | 0.064 | 0.055 | -0.086
5 | PSMC2 (UniProt P35998) | 0.011 | 0.02 | -0.012 | -0.069 | 0.011 | -0.014 | -0.041 | 0.036 | -0.032 | -0.053 | 0.042 | 0.169 | -0.019 | -0.324 (active) | 0.012 | 0.024 | -0.018 | -0.044 | 0.023 | 0.039
6 | PTPN12 (UniProt Q05209) | -0.026 | -0.071 | -0.037 | -0.034 | 0.162 | -0.002 | 0.04 | 0.07 | 0.072 | 0.127 | -0.119 | -0.465 (active) | 0.063 | -0.012 | -0.077 | 0.027 | 0.015 | 0.014 | 0.079 | -0.043
7 | PXK (UniProt Q7Z7A4) | 0.017 | -0.059 | -0.041 | 0.011 | -0.018 | 0.017 | 0.071 | -0.046 | 0.022 | 0.002 | -0.136 | -0.077 | 0.04 | 0.029 | 0.004 | -0.012 | 0.027 | 0.046 | -0.028 | -0.208
8 | PIK3C3 (UniProt Q8NEB9) | 0.003 | 0.015 | -0.046 | -0.085 | 0.54 (active) | -0.001 | 0.02 | -0.051 | 0.088 | -0.015 | 0.16 | 0.153 | 0.023 | -0.071 | 0.044 | -0.117 | -0.03 | -0.022 | 0.025 | 0.015
9 | PPIL1 (UniProt Q9Y3C6) | -0.002 | 0.023 | 0 | -0.024 | 0.025 | -0.045 | 0.027 | -0.016 | -0.038 | 0.033 | 0.014 | -0.051 | 0.01 | -0.024 | -0.042 | 0.02 | -0.014 | 0.035 | 0.049 | 0.018
10 | POLR2A (UniProt P24928) | -0.009 | -0.049 | 0.064 | 0.018 | 0.001 | 0.002 | 0.071 | -0.023 | -0.024 | 0.024 | 0.093 | -0.034 | 0.006 | 0.004 | -0.058 | 0.022 | 0.041 | 0.007 | -0.052 | 0.156
11 | PSMD1 (UniProt Q99460) | 0.06 | 0.021 | -0.001 | -0.011 | 0.055 | -0.041 | -0.049 | 0.05 | -0.046 | -0.036 | 0.042 | 0.146 | -0.001 | -0.278 | 0.015 | 0.028 | -0.005 | -0.026 | 0.043 | 0.059
12 | PRKAA1 isoform 2 (UniProt Q13131) | -0.029 | 0.001 | -0.001 | 0.02 | -0.042 | 0.025 | 0.008 | 0.021 | -0.014 | 0.016 | -0.035 | -0.154 | 0.04 | 0.017 | -0.026 | -0.052 | -0.007 | 0.016 | 0.001 | -0.254 (active)
13 | PTPMT1 (UniProt Q8WUK0) | 0.043 | -0.019 | 0.025 | 0.025 | -0.114 | -0.047 | 0.031 | -0.029 | -0.029 | 0.041 | -0.298 | -0.127 | 0.002 | 0.088 | 0.044 | -0.051 | 0.012 | -0.012 | -0.006 | -1.21 (active)
14 | PRIM2 (UniProt P49643) | -0.028 | -0.018 | -0.019 | 0.054 | 0.017 | 0.054 | 0.03 | 0.023 | 0.085 | 0.08 | -0.119 | -0.285 (active) | 0.147 | 0.02 | -0.041 | -0.07 | 0.076 | 0.065 | 0.013 | -0.131
15 | PPP1CA (UniProt P62136) | -0.024 | -0.019 | -0.071 | 0.164 | -0.09 | -0.023 | -0.05 | 0 | -0.009 | 0.035 | -0.014 | -0.061 | 0.003 | 0.02 | 0.011 | -0.041 | -0.033 | 0.015 | -0.077 | 0.011
16 | PTDSS1 (UniProt P48651) | 0.005 | -0.006 | 0.08 | -0.01 | 0.192 | -0.055 | 0.019 | -0.007 | 0.072 | 0.03 | 0.004 | 0.009 | -0.069 | -0.035 | -0.019 | 0.124 | 0 | 0.031 | 0.177 | -0.081
